Reference: PubChem BioAssay (NCATS)
“And” between values parts separate entries of the source, which are not always exact repeats. Equal values may be shown once. Results filed as inconclusive are left out. A call without a number means that no potency is given here. Values without a mark were called inactive. The source made the active and inactive calls. Calls come from the whole dose curve; as a rule, active = well fitted inhibition curve with a large enough effect; inconclusive = small, poorly fitted or top-dose-only effect; inactive = flat fitted curve, though single readings scatter.

Key:
PC15 = assay: qHTS profiling for inhibitors of Plasmodium falciparum proliferation (AID 504749); details: P. falciparum in erythrocytes, SYBR Green DNA, 72 h; series mostly up to 28.7 µM
How it was run: (§1)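 Infected RBCs, 0.3% parasitemia/2.5% Hct final; cpd 72 h, 37 C, 5% CO2; lysis buffer with saponin/triton/SYBR Green I, o/n RT dark; FI 485/535; norm. to artemisinin (0.29 uM) and DMSO.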

PC26 = assay: as above; details: P. falciparum in erythrocytes, SYBR Green DNA, 72 h; series mostly up to 28.7 µM
How it was run: as §1

PC49 = assay: as above; details: P. falciparum in erythrocytes, SYBR Green DNA, 72 h; series mostly up to 28.7 µM
How it was run: as §1

SC27B = assay: as above; details: P. falciparum in erythrocytes, SYBR Green DNA, 72 h; series mostly up to 28.7 µM
How it was run: as §1

TAB109 = assay: as above; details: P. falciparum in erythrocytes, SYBR Green DNA, 72 h; series mostly up to 28.7 µM
How it was run: as §1

TAB113 = assay: as above; details: P. falciparum in erythrocytes, SYBR Green DNA, 72 h; series mostly up to 28.7 µM
How it was run: as §1

TAB165 = assay: as above; details: P. falciparum in erythrocytes, SYBR Green DNA, 72 h; series mostly up to 28.7 µM
How it was run: as §1

W2 = assay: as above; details: P. falciparum in erythrocytes, SYBR Green DNA, 72 h; series mostly up to 28.7 µM
How it was run: as §1

CRL-7250 [1] = assay: Cytotoxic Profiling of Annotated Libraries Using Quantitative High-Throughput Screening (AID 1296008); details: Five cell lines viability, CellTiter-Glo ATP luminescence, 48-72 h; max response: active compounds read low
How it was run: (§2)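 Cytotoxicity was measured as CellTiter-Glo ATP luminescence, read after 10 min at room temperature. Compound treatment of the cells lasted 48 or 72 hr at 37 degrees Celsius in a qHTS format.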

HEK293 = assay: as above; details: Five cell lines viability, CellTiter-Glo ATP luminescence, 48-72 h; max response: active compounds read low
How it was run: as §2

HaCat [2] = assay: as above; details: Five cell lines viability, CellTiter-Glo ATP luminescence, 48-72 h; max response: active compounds read low
How it was run: as §2

KB-3-1 = assay: as above; details: Five cell lines viability, CellTiter-Glo ATP luminescence, 48-72 h; max response: active compounds read low
How it was run: as §2

NIH3T3 = assay: as above; details: Five cell lines viability, CellTiter-Glo ATP luminescence, 48-72 h; max response: active compounds read low
How it was run: as §2

HACAT [3] = assay: qHTS assay to identify novel small-molecules to repurpose for Merkel cell carcinoma treatment (AID 1296009); details: MCC and control cell lines, CellTiter-Glo viability, 72 h; at 44.8 µM (top of the series) unless noted
How it was run: (§3)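 72 hr, 37 degree celsius; NPC 8-pt / MIPE 11-pt dose response; compound pinned in DMSO; CellTiter-Glo, 10 min RT, luminescence; normalized to no-cell and DMSO controls.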

MCC-13 = assay: as above; details: MCC and control cell lines, CellTiter-Glo viability, 72 h; series mostly up to 46 µM
How it was run: as §3

MCC-26 = assay: as above; details: MCC and control cell lines, CellTiter-Glo viability, 72 h; series mostly up to 46 µM
How it was run: as §3

MKL-1 = assay: as above; details: MCC and control cell lines, CellTiter-Glo viability, 72 h; series mostly up to 46 µM
How it was run: as §3

MKL-2 = assay: as above; details: MCC and control cell lines, CellTiter-Glo viability, 72 h; series mostly up to 46 µM
How it was run: as §3

CRL-7250 [4] = assay: as above; details: MCC and control cell lines, CellTiter-Glo viability, 72 h; series mostly up to 44.8 µM
How it was run: as §3
Note: nearly all actives have a fitted effect of over 60% in size.
Potency is the fitted concentration of half-maximal effect.

## O=C(NC(O)C(Cl)(Cl)Cl)NC(O)C(Cl)(Cl)Cl (stereo not drawn)
PC15
  Potency: inactive
PC26
  Potency: inactive
PC49
  Potency: inactive
SC27B
  Potency: inactive
TAB109
  Potency: inactive
TAB113
  Potency: inactive
TAB165
  Potency: inactive
W2
  Potency: inactive
CRL-7250 [1]
  max response: 1.53%
HEK293
  max response: 0.365%
HaCat [2]
  outcome: inactive
KB-3-1
  max response: 2.53%
NIH3T3
  outcome: inactive
HACAT [3]
  outcome: inactive
MCC-13
  Potency: inactive
MCC-26
  Potency: inactive
MKL-1
  Potency: inactive
MKL-2
  Potency: inactive

## Cc1ccc(-c2nc3ccc(C)cn3c2CC(=O)N(C)C)cc1
PC15
  Potency: inactive
PC49
  Potency: inactive
SC27B
  Potency: inactive
TAB109
  Potency: inactive
TAB113
  Potency: inactive
TAB165
  Potency: inactive
W2
  Potency: inactive
CRL-7250 [1]
  max response: 3.97%
HEK293
  max response: -21.2%
HaCat [2]
  max response: -0.388%
KB-3-1
  max response: 2.97%
NIH3T3
  max response: -7.47%
MCC-13
  Potency: inactive
MCC-26
  Potency: inactive
MKL-1
  Potency: inactive
MKL-2
  Potency: inactive

## Clc1ccc(CCC(Cn2ccnc2)Sc2c(Cl)cccc2Cl)cc1 (stereo not drawn)
CRL-7250 [1]
  max response: -0.661%
HEK293
  Potency: 26.4 µM (active)
KB-3-1
  max response: 1.06%
NIH3T3
  max response: -8.13% and -9.95%
MCC-13
  Potency: inactive
MKL-1
  Potency: inactive

## C[C@H]1O[C@@H](O[C@H]2[C@@H](O)C[C@H](O[C@H]3[C@@H](O)C[C@H](O[C@H]4CC[C@@]5(C)[C@H](CC[C@@H]6[C@@H]5CC[C@]5(C)[C@@H](C7=CC(=O)OC7)CC[C@]65O)C4)O[C@@H]3C)O[C@@H]2C)C[C@H](O)[C@@H]1O
CRL-7250 [1]
  Potency: 33.5 nM (active) and 48.5 nM (active)
HEK293
  Potency: 53.1 nM (active) and 61.1 nM (active)
HaCat [2]
  Potency: 266 nM (active)
KB-3-1
  Potency: 73.1 nM (active) and 137 nM (active)
NIH3T3
  max response: -6.15%
MKL-1
  Potency: 0.0473 µM (active)
MKL-2
  Potency: 0.0237 µM (active)

## CCOC(=O)C1(c2ccccc2)CCN(CCC(C#N)(c2ccccc2)c2ccccc2)CC1
PC15
  Potency: 12.6 µM (active)
PC26
  Potency: 6.75 µM (active)
SC27B
  Potency: 2.82 µM (active)
TAB109
  Potency: 3.16 µM (active)
TAB113
  Potency: 2.24 µM (active)
TAB165
  Potency: 2.51 µM (active)
W2
  Potency: 4.78 µM (active)
HEK293
  Potency: 7.5 µM (active)
HaCat [2]
  max response: -18.2%
KB-3-1
  max response: -29%
NIH3T3
  max response: -8.7%
MCC-13
  Potency: inactive
MKL-1
  Potency: inactive

## Fc1ccc(C(OCCN2CCN(CCCc3ccccc3)CC2)c2ccc(F)cc2)cc1
PC15
  Potency: 11.2 µM (active)
PC26
  Potency: 12 µM (active)
PC49
  Potency: 8.91 µM (active)
SC27B
  Potency: 8.91 µM (active)
TAB109
  Potency: 7.94 µM (active)
TAB113
  Potency: 8.91 µM (active)
TAB165
  Potency: 4.47 µM (active)
W2
  Potency: 4.26 µM (active)
CRL-7250 [1]
  Potency: 13.2 µM (active)
HEK293
  Potency: 18.7 µM (active) and 21.1 µM (active)
KB-3-1
  Potency: 23.1 µM (active)
MKL-1
  Potency: 9.44 µM (active)
MKL-2
  Potency: 23.5 µM (active) and 4.73 µM (active)

## CC(=O)[C@H]1CC[C@H]2[C@@H]3CC[C@H]4C[C@H](O)CC[C@]4(C)[C@H]3C(=O)C[C@]12C
PC15
  Potency: inactive
PC26
  Potency: inactive
PC49
  Potency: inactive
SC27B
  Potency: inactive
TAB109
  Potency: inactive
TAB113
  Potency: inactive
TAB165
  Potency: inactive
W2
  Potency: inactive
CRL-7250 [1]
  max response: -2.84%
HaCat [2]
  max response: 0.502%
KB-3-1
  max response: -4.21%
NIH3T3
  outcome: inactive
MCC-13
  Potency: inactive
MKL-1
  Potency: inactive
MKL-2
  Potency: inactive

## CN1CCN(CCCN2c3ccccc3Sc3ccc(Cl)cc32)CC1
CRL-7250 [4]
  outcome: inactive

## C[C@@H](O)[C@H]1C(=O)N2C(C(=O)O)=C(S[C@@H]3CN[C@H](C(=O)N(C)C)C3)[C@H](C)[C@H]12
CRL-7250 [4]
  outcome: inactive

## CNS(=O)(=O)Cc1ccc2[nH]cc(CCN(C)C)c2c1
CRL-7250 [4]
  outcome: inactive

## Nc1cc(-c2ccncc2)c[nH]c1=O
CRL-7250 [4]
  outcome: inactive

## CC(O)(CS(=O)(=O)c1ccc(F)cc1)C(=O)Nc1ccc(C#N)c(C(F)(F)F)c1 (stereo not drawn)
CRL-7250 [1]
  outcome: inactive
HaCat [2]
  outcome: inactive
KB-3-1
  max response: 4.8% and -10.6%
NIH3T3
  max response: 2.23%
  outcome: inactive
CRL-7250 [4]
  outcome: inactive
HACAT [3]
  outcome: inactive
MKL-2
  Potency: 4.18 µM (active)

## c1ccc2c(c1)OCC(C1=NCCN1)O2 (stereo not drawn)
PC15
  Potency: inactive
PC26
  Potency: inactive
SC27B
  Potency: inactive
TAB109
  Potency: inactive
TAB113
  Potency: inactive
TAB165
  Potency: inactive
CRL-7250 [1]
  Potency: 23.7 µM (active)
HEK293
  Potency: 18.8 µM (active)
KB-3-1
  max response: 29.1%
NIH3T3
  Potency: 15 µM (active)
MKL-1
  Potency: 26.6 µM (active)
MKL-2
  Potency: 5.96 µM (active)

## CN(C)C(=N)N=C(N)N
CRL-7250 [4]
  outcome: inactive

## CN1C[C@H](CNC(=O)OCc2ccccc2)C[C@@H]2c3cccc4c3c(cn4C)C[C@H]21
PC26
  Potency: 13.5 µM (active)
PC49
  Potency: inactive
TAB109
  Potency: 5.62 µM (active)
TAB113
  Potency: 12.6 µM (active)
TAB165
  Potency: 10 µM (active)
W2
  Potency: 4.78 µM (active)
HaCat [2]
  max response: -40.8%
KB-3-1
  max response: -8.28%
MCC-13
  Potency: inactive

## O=C(O)P(=O)(O)O
KB-3-1
  max response: -7.16%
CRL-7250 [4]
  outcome: inactive

## OCCN(CCO)c1nc(N2CCCCC2)c2nc(N(CCO)CCO)nc(N3CCCCC3)c2n1
CRL-7250 [4]
  outcome: inactive

## Cc1cccc(Nc2ccncc2S(=O)(=O)NC(=O)NC(C)C)c1
CRL-7250 [4]
  outcome: inactive

## CC1=C2C[C@@H]3[C@@H](CC=C4C[C@@H](O)CC[C@@]43C)[C@@H]2CC[C@]12O[C@H]1C[C@H](C)CN[C@H]1[C@H]2C
CRL-7250 [1]
  max response: 4.78%
HaCat [2]
  outcome: inactive
KB-3-1
  max response: 6.86%
NIH3T3
  max response: 0.588%
HACAT [3]
  outcome: inactive
MCC-13
  Potency: inactive
MKL-1
  Potency: inactive
MKL-2
  Potency: inactive

## CCC(COC(=O)c1cc(OC)c(OC)c(OC)c1)(c1ccccc1)N(C)C (stereo not drawn)
PC15
  Potency: inactive
PC26
  Potency: inactive
PC49
  Potency: inactive
SC27B
  Potency: inactive
TAB109
  Potency: inactive
TAB113
  Potency: inactive
W2
  Potency: 6.75 µM (active)
CRL-7250 [1]
  max response: -3.97%
HaCat [2]
  outcome: inactive
KB-3-1
  max response: 3.84%
NIH3T3
  outcome: inactive
HACAT [3]
  outcome: inactive
MCC-13
  Potency: inactive
MCC-26
  Potency: inactive
MKL-1
  Potency: inactive
MKL-2
  Potency: inactive

## C[C@]12CCC(=O)C(O)=C1CC[C@@H]1[C@@H]2CC[C@]2(C)C(=O)CC[C@@H]12
CRL-7250 [1]
  max response: -13.2%
HaCat [2]
  max response: -15.5%
KB-3-1
  max response: -15.7%
NIH3T3
  max response: -5.78%
MCC-13
  Potency: inactive
MCC-26
  Potency: inactive
MKL-1
  Potency: inactive
MKL-2
  Potency: inactive
